From ChEMBL document CHEMBL3433997, “St. Jude Leishmania screening dataset” (2016)

How the values were obtained:
Format in all cases: functional
[1] = target: Solute carrier family 2, facilitated glucose transporter member 1 (Homo sapiens) (UniProt P11166); experiment: ST_JUDE_LEISH: Cytotoxicity at 2uM final concentration against transgenic Leishmania Mexicana promastigotes LmGLUT1 that are glucose transport deficient and complemented with the human glucose transporter GLUT1. Activity is measured by DNA content using SYBR green in vitro
Solute carrier family 2, facilitated glucose transporter member 1 (Homo sapiens), sequence (P11166 whole entry): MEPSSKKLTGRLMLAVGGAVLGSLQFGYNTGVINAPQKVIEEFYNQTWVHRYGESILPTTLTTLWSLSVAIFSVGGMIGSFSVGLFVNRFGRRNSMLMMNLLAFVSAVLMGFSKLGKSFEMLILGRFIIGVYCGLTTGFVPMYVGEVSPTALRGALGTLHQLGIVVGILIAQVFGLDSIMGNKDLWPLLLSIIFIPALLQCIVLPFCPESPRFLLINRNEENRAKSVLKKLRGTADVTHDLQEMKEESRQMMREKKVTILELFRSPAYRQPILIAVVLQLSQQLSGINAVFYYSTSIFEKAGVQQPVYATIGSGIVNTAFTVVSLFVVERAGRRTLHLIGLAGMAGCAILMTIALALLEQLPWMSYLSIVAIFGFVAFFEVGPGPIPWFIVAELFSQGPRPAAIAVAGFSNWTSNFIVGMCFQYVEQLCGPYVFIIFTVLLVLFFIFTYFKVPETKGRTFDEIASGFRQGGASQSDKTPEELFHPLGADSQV

[2] = target: Hexose transporter 1 (Plasmodium falciparum) (UniProt O97467); experiment: ST_JUDE_LEISH: Cytotoxicity at 2uM final concentration against transgenic Leishmania Mexicana promastigotes LmPfHT that are glucose transport deficient and complemented with the Plasmodium falciparum hexose transporter. Activity is measured by DNA content using SYBR green in vitro
[3] = target: Glucose transporter (Leishmania mexicana) (UniProt O61059); experiment: ST_JUDE_LEISH: Cytotoxicity at 2uM final concentration against transgenic Leishmania Mexicana promastigotes LmGT2 that are glucose transport deficient and complemented with the L. Mexicana glucose transporter 2. Activity is measured by DNA content using SYBR green in vitro

SMILES	inhibition [1] [%]	inhibition [2] [%]	inhibition [3] [%]
Cc1cc(N[C@@H](Cc2ccccc2)C(=O)NCCOc2ccccc2)nc(NCC2CCCCC2)n1	6	6.54	0.5
CC(=O)N(C)c1cccc(C(=O)Nc2ccc(-c3cccc(-c4nc5cc(C(F)(F)F)ccc5[nH]4)c3)cc2)c1	11.5	10.1	9.62
CC(C)N1CCN(c2ccc(OCCCCN3CCN(c4cccc(Cl)c4Cl)CC3)c(C(F)(F)F)c2)CC1	-0.92	-1.01	0.98
CCCSc1nc2c(c(=O)n1Cc1ccco1)C1(CCCCC1)Cc1ccccc1-2	1.22	1.9	1.88
COc1cc(CCNCC(O)c2ccc([N+](=O)[O-])c(OCc3ccccc3)c2)cc(OC)c1OC (stereo unspecified)	-0.46	1.28	0.48
COc1cc(Cn2ccc3c4c(N)nc(N)nc4ccc32)cc(OC)c1OC	86.3	83.5	73.1
Oc1ccc2[nH]cc(C3CCN(CCC(c4ccccc4)c4ccccc4)CC3)c2c1	4.66	3.07	4.21
COc1ccc2ncc(F)c([C@@H](O)CN3CCC(NCc4ccc5c(c4)NCCS5)CC3)c2n1	8.36	8.01	-5.06
COc1cc(-c2ccccc2)ccc1C(=O)Nc1ccc2c(c1)N(C)CCC2	4.93	2.53	3.05
CC(=O)Nc1ccc(C(=O)Nc2cccc(-c3cccc(-c4nc5cc(F)ccc5[nH]4)c3)c2)cn1	7.97	10.8	3.74
O=C(CC1SC(N2N=C(c3cccs3)CC2c2ccccc2)=NC1=O)Nc1ccc(Cl)cc1 (stereo unspecified)	1.98	2.91	-0.33
COc1cc(-c2cc3cc(Cl)c(Cl)cc3[nH]2)ccc1C(=O)NCCC1CCCN1C (stereo unspecified)	-0.78	-0.94	-1.26
